Source: PubChem BioAssay (NCI)
The panel holds about 83,000 compounds, 20% with a hit somewhere; the sample as a whole holds those more often.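 Activity criterion: percent growth below 10, measured after cells in 96-well plates were exposed to a single compound concentration for 48 hours.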 A number with no mark means an inactive call. Activity calls are given as the source filed them.

Tests used:
Assay in all cases: NCI-60 one-dose screen, 48 h (100 = growth as untreated, 0 = no growth, -100 = all killed)
Conditions in all cases: 10 µM unless noted
DU-145 prostate = system: DU-145 prostate
K-562 leukemia = system: K-562 leukemia
MALME-3M melanoma = system: MALME-3M melanoma
MDA-MB-231 breast = system: MDA-MB-231 breast
RXF 393 renal = system: RXF 393 renal
SF-268 CNS = system: SF-268 CNS
SF-295 CNS = system: SF-295 CNS
SF-539 CNS = system: SF-539 CNS
UACC-257 melanoma = system: UACC-257 melanoma
M14 melanoma = system: M14 melanoma
HCT-15 colon = system: HCT-15 colon
HT29 colon = system: HT29 colon
SNB-75 CNS = system: SNB-75 CNS
SNB-19 CNS = system: SNB-19 CNS
U251 CNS = system: U251 CNS
PC-3 prostate = system: PC-3 prostate
SK-MEL-5 melanoma = system: SK-MEL-5 melanoma
UACC-62 melanoma = system: UACC-62 melanoma
SK-MEL-28 melanoma = system: SK-MEL-28 melanoma
LOX IMVI melanoma = system: LOX IMVI melanoma

SMILES | growth (DU-145 prostate) | growth (K-562 leukemia) | growth (MALME-3M melanoma) | growth (MDA-MB-231 breast) | growth (RXF 393 renal) | growth (SF-268 CNS) | growth (SF-295 CNS) [%] | growth (SF-539 CNS) | growth (UACC-257 melanoma) | growth (M14 melanoma) | growth (HCT-15 colon) | growth (HT29 colon) | growth (SNB-75 CNS) | growth (SNB-19 CNS) [%] | growth (U251 CNS) | growth (PC-3 prostate) [%] | growth (SK-MEL-5 melanoma) [%] | growth (UACC-62 melanoma) | growth (SK-MEL-28 melanoma) | growth (LOX IMVI melanoma)
Cc1ccccc1NC(=O)c1sc2nc3c(cc2c1N)CCCC3 | 25.2% | 17.6% | 53.9% | 52.5% | 14.2% | 49.6% | 16.4 | 8.72% (active) | 40.7% | 27% | 25% | 7.53% (active) | 37.8% | 30.9 | 23% | 29.9 | 20.5 | 27.6% | 75.1% | 
O=C1/C(=C/c2ccccc2)COc2ccc(O)cc21 | 88.5% | 17.5% | 106% | 92.9% | 105% | 90.6% | 107 | 108% | 98.2% | 85.8% | 57.1% | 62.7% | 99.7% | 93.6 | 55.1% | 84.2 |  | 86.6% | 103% | 89.8%
CN1CCN(Cc2ccc(NC(=O)c3cncc(C#Cc4cnc(N)c5ccc(C#N)cc45)c3)cc2C(F)(F)F)CC1 | -7.64% (active) | 0.252% (active) | -72.6% (active) | -81.7% (active) | -90.7% (active) | -69.4% (active) | 38.8 | -57.6% (active) | 6.11% (active) | -83.9% (active) | -82.4% (active) | -32.4% (active) | -20% (active) | 25.8 | 3.03% (active) | 27.4 |  | -51.8% (active) | -81% (active) | -95.8% (active)
C#C[C@]1(O)CC[C@H]2[C@@H]3CC=C4c5sc(-c6cccc(C)c6)nc5CC[C@]4(C)[C@H]3CC[C@@]21C | 78.5% | 0.702% (active) | 83% | 59.8% | 11.7% | 60.8% | 58.5 | 15.9% | 58.5% | 58.7% | 56.6% | 38.8% | 13.8% | 86.7 | 71.8% | 40.5 |  | 77.3% | 55.9% | 55%
